Source: PubChem BioAssay (NCATS)
Where “and” joins values, the source holds several entries; their conditions need not be identical. Equal entries are not always repeated. Inconclusive results are not listed. Calls of active or inactive are those of the source. Calls come from the whole dose curve; as a rule, active = well fitted inhibition curve with a large enough effect in the signal ratio, with a control signal flat (not every such curve was filed as active); inconclusive = small, poorly fitted or top-dose-only effect, or effect the other way, or a change in a side signal; inactive = no such curve, though single readings can be large or run the other way; the % refers to the signal ratio.

What follows are compounds tested against Retinoic acid receptor RXR-alpha (Homo sapiens) (UniProt P19793) (assay: qHTS assay for small molecule antagonists of retinoid X receptor alpha signaling (AID 588546)). Details: HEK293T RXRa-UAS-bla, beta-lactamase ratio, antagonist mode.
Sequence of Retinoic acid receptor RXR-alpha (Homo sapiens) (P19793 whole entry, looked up): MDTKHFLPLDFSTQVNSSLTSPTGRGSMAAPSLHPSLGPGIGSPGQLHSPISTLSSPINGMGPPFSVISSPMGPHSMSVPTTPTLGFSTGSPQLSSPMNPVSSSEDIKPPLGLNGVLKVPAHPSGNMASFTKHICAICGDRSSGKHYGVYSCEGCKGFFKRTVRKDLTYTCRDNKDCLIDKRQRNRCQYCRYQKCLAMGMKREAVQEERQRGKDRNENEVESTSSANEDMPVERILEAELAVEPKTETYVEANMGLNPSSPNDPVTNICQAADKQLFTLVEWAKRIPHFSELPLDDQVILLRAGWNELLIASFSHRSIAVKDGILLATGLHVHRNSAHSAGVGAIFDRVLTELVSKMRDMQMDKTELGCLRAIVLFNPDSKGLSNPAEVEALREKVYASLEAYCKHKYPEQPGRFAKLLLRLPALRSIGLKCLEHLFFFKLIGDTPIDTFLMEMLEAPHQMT
Excerpt: NIH Chemical Genomics Center [NCGC] U.S. Environmental Protection Agency [EPA] National Institutes of Environmental Health Sciences [NIEHS] National Toxicology Program [NTP] NCGC Assay Overview The Retinoid X receptor (RXR), a nuclear hormone receptor is expressed in liver, spleen, placenta, epidermis, central nervous system. These receptors are able to form homo and heterodimers with other nuclear receptors and due to this heterodimerizing ability, RXR functions as master regulators producing diverse physiological effects. Three subtypes of RXR exist; alpha, beta and gamma. Retinoid X receptor alpha (RXR-alpha) has potential roles in metabolic signaling pathways, skin alopecia, dermal cysts, cardiac development, insulin sensitization etc. Therefore screening environmental chemicals on RXR-alpha signaling can be used for the studies focused on such therapeutic applications.
NCGC Assay Protocol Summary Using a beta-lactamase reporter-gene under control of Retinoid X receptor--alpha (RXR-alpha) response element, a cell-based assay [GeneBLAzer (RXR-alpha -UAS-bla assay developed by Invitrogen] was used to measure RXR-alpha ligands signaling. GeneBLAzer RXR-alpha -UAS-bla HEK293T cells were used with assay medium containing 2% charcoal-stripped FBS. The assay was performed in clear bottom black Greiner 1536-well plates. Library compounds were measured for their ability to inhibit the reporter gene activity. Compounds were screened in a titration series in 1536-well format. The fluorescence intensity (405 nm excitation, 460/530 nm emission) was measured using an EnVision plate reader. Data was normalized relative to 9-cis-retinoic acid control (500 nM, 100%), and DMSO only wells (basal, 0%). Concentration-response titration points for each compound were fitted to the Hill equation yielding concentrations of half-maximal inhibition (IC50) and maximal response (efficacy) values. qHTS protocol for RXR-alpha beta-lactamase assay in antagonist mode [Step] [Parameter] [Value] [Description] 1. Reagent; 5 uL; 2500 cells/well 2. Incubation; 37 C for 4 hrs 3. Compounds; 23 nL; 0.59 nM to 92 uM 4. Controls (DMSO); 23 nL 5. Agonist (Stimulator); 1uL; 9-cis-retinoic acid at 500 nM and 100 nM final concentrations 6. Incubation; 37 C for 18 hrs 7. Detection reagent; 1 uL of CCF4-dye 8. Incubation; RT for 2 hrs 9. Detection; Fluorescence; Envision plate reader

Structure (SMILES)	Potency	max response
CCC(C)Nc1ccc(NC(C)CC)cc1 (stereo not given)	28.2 µM (active)	–
Cc1cccc(O)c1C	–	20.3% (inactive)
CN1[C@H]2CC(OC(=O)[C@H](CO)c3ccccc3)C[C@H]1[C@H]1O[C@H]12 (stereo not given in full)	–	-1.24% (inactive) and 3.3% (inactive)
CC1CCC(C(C)C)C(O)C1 (stereo not given)	–	5.79% (inactive)
O=C1OC(O)C(C(Cl)Cl)=C1Cl (stereo not given)	–	-25.5% (inactive)
CN(C)c1ccc(C2(c3ccc(N(C)C)cc3)OC(=O)c3cc(N(C)C)ccc32)cc1	–	32.7% (inactive)
C=C(C)c1ccccc1	–	-3.16% (inactive)
Cc1ccc(S(=O)(=O)Oc2ccc(N=Nc3ccc(-c4ccc(N=Nc5c(O)ccc6cc(S(=O)(=O)O)cc(S(=O)(=O)O)c56)c(C)c4)cc3C)cc2)cc1	–	14.7% (inactive)
CCCCCC/C(C=O)=C\c1ccccc1	–	9.05% (inactive)
Cc1cc(Nc2ccc(O)cc2)ccc1N	–	21.4% (inactive)
CC1(C)CCC(C)(C)c2cc(C(=O)Nc3ccc(C(=O)O)cc3)ccc21	–	-51.1% (inactive)
O=C1OC2(c3cc(Br)c(O)c(Br)c3Oc3c2cc(Br)c(O)c3Br)c2c(Cl)c(Cl)c(Cl)c(Cl)c21	–	7.11% (inactive)
ClC1=C(Cl)C(Cl)(Cl)C(Cl)=C1Cl	–	-8.53% (inactive) and -12% (inactive)
O=C=Nc1ccc(Cc2ccc(N=C=O)cc2)cc1	–	9.21% (inactive) and 0.991% (inactive)
O=C(/C=C/c1ccc(O)c(O)c1)OC1C[C@](O)(C(=O)O)C[C@@H](O)[C@H]1O (stereo not given in full)	–	-11.4% (inactive) and -2.14% (inactive)
